The values that follow come from ChEMBL document CHEMBL1157539, “Thousands of chemical starting points for antimalarial lead identification” (Nature, 2010).

Common to all, as to format: functional
Experiment [1] has as its system Plasmodium falciparum. Briefly: GSK_TCMDC: Inhibition of Plasmodium falciparum 3D7 in whole red blood cells, using parasite LDH activity as an index of growth. Test compounds present at 2uM.
For experiment [2], the system named is Plasmodium falciparum. Briefly: GSK_TCMDC: Inhibition of Plasmodium falciparum Dd2 in whole red blood cells, using parasite LDH activity as an index of growth. Test compounds present at 2uM.
For a further experiment, the system named is HepG2. Nature of the experiment: GSK_TCMDC: Percent inhibition of human HepG2 cell line. Test compounds present at 10uM.

Molecules are shown by their SMILES.

A word on the Inhibition: it is the share of the control response that was lost under treatment. Low values mean a response near the control, high ones a response far below the control. `Cc1ccc(F)c(NC(=O)c2c(-c3c(F)cccc3Cl)noc2C)c1`: the Inhibition is on record as 90% in the experiment with Plasmodium falciparum [1], 18% in the experiment with Plasmodium falciparum [2] and 13% in the experiment on HepG2.
Taken in the same sequence, the figures for `Cc1ccccc1C1CCN(c2ccc(C(=O)NC3CC3)cn2)CC1.O=C(O)C(F)(F)F` were 95%, 95% and 17%.
Taken in the same sequence, the figures for `Cn1c(Cc2ccccc2)nnc1Sc1ccc(C#N)c([N+](=O)[O-])c1` were 93%, 29% and 0%.
Consider `COc1cccc(C(=O)NC(c2ccccc2OC)c2cc(Cl)c3cccnc3c2O)c1` (stereo not drawn), for which the results for the Inhibition in the experiment on Plasmodium falciparum [1], in the experiment on Plasmodium falciparum [2] and with HepG2 were 91%, 36% and 58%, respectively.
The like results for `CC(C)CCN1CCC(Oc2ccc(NC(=O)c3cccs3)cc2Cl)CC1.O=C(O)C(F)(F)F` were, in that order, 97%, 96% and 31%.
Taken in the same sequence, the figures for `CCCc1ccc(C(=O)N2C(c3nccs3)C(C(N)=O)CC2(CC(C)C)C(=O)O)cc1` (stereo not drawn) were 94%, 80% and 16%.
Regarding `CCOC(=O)c1nc(-c2ccc(Cl)cc2)[nH]c1NC(=S)NCCCN1CCOCC1`, the Inhibition worked out at 92% in the experiment with Plasmodium falciparum [1], 33% in the experiment on Plasmodium falciparum [2] and 22% in the experiment on HepG2.
As for `CCCCCCNC(=N)c1ccc(OCCCCCOc2ccc(C(=N)NCCCCCC)cc2)cc1.Cl`, the Inhibition in the experiment with Plasmodium falciparum [1] is reported as 97%; in the experiment with Plasmodium falciparum [2], 98%; with HepG2, 55%.
Regarding `O=C(c1ccc(Br)o1)N1N=C(c2cccs2)CC1c1ccc(Br)cc1` (stereo not drawn), the Inhibition in the experiment with Plasmodium falciparum [1] is on record as 96%; in the experiment on Plasmodium falciparum [2] it was 45%; with HepG2, 5%.
`Cn1cncc1CCN(Cc1ccc(-c2ccc(C(F)(F)F)cc2)cc1)C(=O)Cn1c(SCc2cccc(F)c2F)cc(=O)c2ccccc21`: the Inhibition in the experiment on Plasmodium falciparum [1] is reported as 99%; in the experiment on Plasmodium falciparum [2], 90%; in the experiment with HepG2 it was 24%.
For `COc1ccc(C2CC(=O)C3=C(C2)NC(C)=C(C(=O)OC2CCCC2)C3c2ccc(O)cc2)cc1OC` (stereo not drawn), the Inhibition in the experiment with Plasmodium falciparum [1] is recorded as 97%; with Plasmodium falciparum [2], 92%; in the experiment on HepG2 it was 0%.
